# Laboratory results taken from PubChem BioAssay (NCI).
# This is part of a sample that, as a whole, favours compounds with a hit. Of some 83,000 tested, about 20% had one in any assay.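 Interpretation: 100, growth as untreated; towards 0, rising growth inhibition; 0, no net growth; 0 to -100, cell death. Compounds scoring below 10 were considered active.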 Values without a mark were called inactive. The source made the active and inactive calls.
# Key:
# Test in all cases: NCI-60 one-dose screen, 48 h (100 = growth as untreated, 0 = no growth, -100 = all killed)
# Settings in all cases: 10 µM unless noted
# DU-145 prostate = tested on: DU-145 prostate
# K-562 leukemia = tested on: K-562 leukemia
# MALME-3M melanoma = tested on: MALME-3M melanoma
# MDA-MB-231 breast = tested on: MDA-MB-231 breast
# RXF 393 renal = tested on: RXF 393 renal
# SF-268 CNS = tested on: SF-268 CNS
# SF-295 CNS = tested on: SF-295 CNS
# SF-539 CNS = tested on: SF-539 CNS
# UACC-257 melanoma = tested on: UACC-257 melanoma
# M14 melanoma = tested on: M14 melanoma
Compound,growth (DU-145 prostate),growth (K-562 leukemia),growth (MALME-3M melanoma),growth (MDA-MB-231 breast),growth (RXF 393 renal),growth (SF-268 CNS) [%],growth (SF-295 CNS),growth (SF-539 CNS),growth (UACC-257 melanoma),growth (M14 melanoma)
CCOC(=O)c1nnn(-c2no[n+]([O-])c2-c2ccc(OC)cc2)c1COc1cccc2cccnc12,11.8%,11.9%,68.6%,17%,22.5%,21.8,33.4%,-3.16% (active),59.1%,12.4%
O=C1Nc2ccccc2/C1=N/N1C(=O)CN(CCCl)C1=O,119%,97.5%,107%,117%,115%,102,99.6%,105%,96.6%,107%
COc1cc2ncnc(Nc3ccc(S(=O)(=O)Nc4nccs4)cc3)c2cc1OCCCN1CCCC1,105%,84.2%,101%,104%,99%,99.2,106%,101%,99.6%,109%
C/C(=N\Nc1ccccc1)c1ccc(NC2=CC(=O)c3ccccc3C2=O)cc1,50.7%,19.4%,-65% (active),62.4%,92.1%,64.4,55.2%,92.9%,67.9%,26.3%
Cc1cc(=O)n(C(=S)Nc2ccc(Cl)cc2)c2cc(O)ccc12,109%,113%,91.5%,92.4%,99.7%,102,99.8%,101%,110%,108%
O=S(=O)(Nc1cc(Sc2nc3ccccc3s2)c(O)c2ccccc12)c1ccc2ccccc2c1,101%,-35.7% (active),102%,71.1%,104%,95.4,87.7%,106%,99.8%,109%
CN(C)c1ccc(/C=N\NC(=O)c2ccc3nc(-c4ccc(Cl)cc4)[nH]c3c2)cc1,85.4%,38.8%,11.8%,63.9%,77.4%,78.2,31.3%,88%,100%,60.3%
CNC(=O)c1cc(Oc2ccc3c(c2)sc2nc(-c4cc(C(F)(F)F)cc(C(F)(F)F)c4)cn23)ccn1,67.7%,29.4%,47.1%,48.2%,79.8%,65.1,36.2%,52.4%,34.5%,69.3%
O=C(NNc1nc2cc(F)ccc2n2c(CN3CCOCC3)ccc12)c1ccccc1,23.6%,5.32% (active),8.12% (active),17.3%,-0.227% (active),14.8,0.468% (active),4.33% (active),-6.53% (active),-15.6% (active)
C1CCC(N2CN3c4nonc4N4CN(C5CCCCC5)CN5c6nonc6N(C2)C3C45)CC1 (stereo not given),104%,82.1%,91.5%,106%,103%,96.5,91.6%,101%,99.2%,96%
COc1ccc(C2CC(n3ccnc3)c3cc(OC)c(OC)c(OC)c32)cc1O (stereo not given),102%,44.7%,73.2%,81%,70.8%,90,57.5%,89.8%,58.5%,73.1%
O=C1C=C(SCCO)C(=O)c2ccccc21,-96.7% (active),-38.4% (active),-68.1% (active),40.2%,42.4%,27.2,-77.4% (active),-77.1% (active),66.7%,-86.5% (active)
CCn1cc(C(=O)O)c(=O)c2cc(F)c(N3CCN(CC(=O)Nc4ccccc4)C(C)C3)c(F)c21 (stereo not given),104%,87.1%,97.9%,87.1%,101%,93.7,95.3%,99.1%,102%,105%
O=C(/C=C/c1ccccc1)c1ccc(-n2cc(CN3CCN(c4cc5c(cc4F)c(=O)c(C(=O)O)cn5C4CC4)CC3)nn2)cc1,76.3%,56%,91.2%,89.4%,58.3%,70.4,91.7%,69%,91%,84.4%
CCCC(=O)NC(c1ccc2c(c1)OCO2)c1cc(Cl)c2cccnc2c1O (stereo not given),53.7%,11.4%,42.5%,34.9%,59.9%,37.7,12.7%,18.6%,37.8%,26.3%
Cc1nc([P+](c2ccccc2)(c2ccccc2)c2ccccc2)c(N2CCCCC2)o1,30.2%,15.8%,53.7%,43.5%,67%,26,32.7%,46.6%,8.05% (active),37%
[N-]=[N+]=NCC1OC(n2cnc3c(NC(=O)Nc4ccccc4)ncnc32)C2OC(=O)CC12 (stereo not given),109%,92.7%,96.9%,123%,-28.7% (active),103,100%,97.8%,122%,108%
COc1ccc(/C=C/C(c2cc(OC)c(OC)c(OC)c2)n2cncn2)cc1O (stereo not given),21%,8.05% (active),54.4%,45.5%,-16.9% (active),54.1,1.43% (active),-4.58% (active),55.6%,-12.3% (active)
COc1cc2ncnc(Nc3ccc(F)c(Cl)c3)c2cc1OCC(=O)N1CCOCC1,57.3%,88.4%,98.2%,108%,107%,75.3,90.6%,97.7%,106%,90.4%
CN1C(=O)/C(=C/c2ccc(C(=O)Nc3ncc(Cc4cccc(C(F)(F)F)c4)s3)cc2)SC1=S,68.5%,48.2%,32.2%,69.1%,26.9%,59.3,26.4%,56.3%,71.7%,16.4%
COC(=O)c1c(C)nc(C)c2c1C(=O)C=C(NCc1ccccc1)C2=O,95.8%,69.1%,-1.94% (active),70.3%,94.5%,78.8,87.2%,96.9%,104%,66.9%
Clc1ccc(-c2cc(-c3ccccc3)nc(N3CCN(CCCNc4ccnc5cc(Cl)ccc45)CC3)n2)cc1,19.2%,-14.7% (active),-32.8% (active),-51.7% (active),-60.5% (active),13.5,39.6%,-65.7% (active),39.2%,-51.8% (active)
COc1cc2c(cc1-c1c(C)noc1C)ncc1nc(CN3CCOCC3)n([C@H](C)COC(F)F)c12,62.2%,28%,37.8%,29.5%,35.1%,55.2,40.3%,35.1%,26.3%,40.1%
Nc1cc(C(=O)O)cc(-n2c(O)c(C=C3N=c4ccccc4=N3)sc2=S)c1,111%,116%,96.9%,89.4%,112%,97.6,101%,97.3%,102%,97.9%
CCCCO[C@@H]1C=C2[C@H]3CC(C)(C)C(=O)C[C@]3(C(=O)O[C@@H]3O[C@H](CO[C@@H]4O[C@H](CO)[C@@H](OC5OC(C)C(O)C(O)C5O)[C@H](O)[C@H]4O)[C@@H](O)[C@H](O)[C@H]3O)CC[C@@]2(C)[C@]2(C)CC[C@H]3C(C)(C)C(=O)CC[C@]3(C)[C@@H]12 (stereo not given in full),97.9%,90.5%,34.2%,73.2%,63.2%,47.2,92.8%,60.1%,49.1%,40.5%
CSc1nc2ccc(C)cc2cc1/C=C1/C=C(c2ccccc2)NC1=O,47.4%,41.3%,40.4%,38.5%,79.1%,66.3,36.7%,39.5%,80%,64.1%
